Measurements taken from PubChem BioAssay (NCI).
Where “and” joins values, the source holds several entries; their conditions need not be identical. Equal entries are not always repeated. About 83,000 compounds went through this panel and 20% of them were active in at least one assay; those are over-represented in the sample as a whole.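 Compound tested at a single concentration for 48 hours in 96-well plates; a percent growth value below 10 was scored as active.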 Unmarked numbers belong to inactive results. Calls of active or inactive are those of the source.

Legend:
Assay in all cases: NCI-60 one-dose screen, 48 h (100 = growth as untreated, 0 = no growth, -100 = all killed)
Settings in all cases: 10 µM unless noted
SR leukemia = test system: SR leukemia
RPMI-8226 leukemia = test system: RPMI-8226 leukemia
OVCAR-8 ovarian = test system: OVCAR-8 ovarian
OVCAR-5 ovarian = test system: OVCAR-5 ovarian
OVCAR-4 ovarian = test system: OVCAR-4 ovarian
SK-OV-3 ovarian = test system: SK-OV-3 ovarian
IGROV1 ovarian = test system: IGROV1 ovarian
OVCAR-3 ovarian = test system: OVCAR-3 ovarian
HS 578T breast = test system: HS 578T breast
NCI/ADR-RES ovarian = test system: NCI/ADR-RES ovarian
T-47D breast = test system: T-47D breast
BT-549 breast = test system: BT-549 breast
MDA-MB-435 melanoma = test system: MDA-MB-435 melanoma
SW-620 colon = test system: SW-620 colon
MCF7 breast = test system: MCF7 breast
HCT-116 colon = test system: HCT-116 colon
HCC-2998 colon = test system: HCC-2998 colon
KM12 colon = test system: KM12 colon

| Structure (SMILES) | growth (SR leukemia) | growth (RPMI-8226 leukemia) | growth (OVCAR-8 ovarian) | growth (OVCAR-5 ovarian) | growth (OVCAR-4 ovarian) | growth (SK-OV-3 ovarian) | growth (IGROV1 ovarian) | growth (OVCAR-3 ovarian) | growth (HS 578T breast) | growth (NCI/ADR-RES ovarian) | growth (T-47D breast) | growth (BT-549 breast) | growth (MDA-MB-435 melanoma) | growth (SW-620 colon) | growth (MCF7 breast) | growth (HCT-116 colon) | growth (HCC-2998 colon) | growth (KM12 colon) |
| --- | --- | --- | --- | --- | --- | --- | --- | --- | --- | --- | --- | --- | --- | --- | --- | --- | --- | --- |
| COc1ccc(N2CCN(S(=O)(=O)c3oc(-c4ccccc4)nc3C#N)CC2)cc1 | 6.1% (active) | 41.4% | 60.2% | 95.2% | 86.7% | 113% | 54.6% | 73.3% | 104% | 91% | 73.1% | 77.5% | 65.2% | 7.02% (active) | 31.2% | 15.4% | 100% | 104% |
| CCNC(=O)Oc1ccc(/C(=C(/C)Cc2ccc(OC)cc2)c2ccc(OCCN(CC)CC)cc2)cc1 | -55.3% (active) | -14.8% (active) | 74.8% | 89.9% | 69.4% | 88.6% | 74.7% | 50.7% | 45.9% | 78.1% | 27.4% | 80.5% | 40.5% | 45.2% | 18.3% | 30.9% | 59.7% | 62.2% |
| CC[C@H](C)[C@H](NC(=O)[C@H](CCCCN)NC(=O)[C@H](CCCCN)NC(=O)[C@@H](NC(=O)[C@@H](NC(=O)[C@@H](N)Cc1cnc[nH]1)[C@@H](C)CC)[C@@H](C)CC)C(=O)N[C@@H](CCCNC(=N)N)C(=O)N[C@H](C(=O)N[C@@H](Cc1c[nH]c2ccccc12)C(=O)N[C@@H](Cc1ccc(O)cc1)C(=O)N[C@@H](CCCNC(=N)N)C(=O)N[C@@H](CCCCN)C(=O)N[C@@H](C)C(=O)N[C@@H](Cc1c[nH]c2ccccc12)C(=O)N[C@@H](Cc1cnc[nH]1)C(=O)N[C@H](C(=O)N[C@@H](CC(C)C)C(=O)NCC(=O)N[C@@H](CCCCN)C(=O)N[C@H](C(N)=O)C(C)C)C(C)C)[C@@H](C)O | 71.9% | 56.1% | 33.7% | 48.4% | 77.9% | 35% | 39.2% | 44.9% | 11.6% | 34.8% | -56.4% (active) | 41.9% | 23.6% | 44.2% | -67.9% (active) | 45.1% | 25.7% | -11.7% (active) |
| CN1CCN(CCCN2c3ccccc3Sc3ccc(Cl)cc32)CC1 | 74.7% | 76.3% and 92.3% | 84.8% and 85.4% | 94.4% | 68.4% and 81.1% | 99% | 54.5% | 93.9% and 81.3% | 66.8% and 60.3% | 69% and 83.2% | 63.5% | 85.8% and 91.1% | 30.3% and 42.4% | 83.2% and 94% | 37.2% and 63.8% | 57.5% and 70.6% | 66.8% | 73.8% and 98.2% |
| COC(=O)N/N=C/c1c[n+]([O-])c2ccccc2[n+]1[O-] | 93.4% | 94.3% | 90.8% | 108% | 103% | 29.9% | 102% | 111% | 126% | 102% | 20.4% | 108% | 96.4% | 103% | 93.6% | 104% | 104% | 103% |
| O=C1Nc2ccccc2/C1=C/c1cccn1CCCCCn1c2ccccc2c(=O)c2ccccc21 | 76.1% | 22.1% | 45.6% | 82.6% | 57.1% | 90.4% | 73% | 70.9% | 90.5% | 60.9% | 1.55% (active) | 65.5% | 93.6% | 100% | 1.17% (active) | 69.8% | 42.5% | 12.1% |
| COc1ccc(C/C(C)=C(\c2ccc(O)cc2)c2ccc(OCCCN(C)C)cc2)cc1 | 59.7% | 86.8% | 89.5% | 102% | 92.6% | 101% | 102% | 98.3% | 89% | 98.5% | 72.6% | 108% | 101% | 95.2% | 41.1% | 80.8% | 104% | 93% |
| CC(=O)N1N=C(c2ccc(Nc3nc(Nc4ccc(F)cc4)nc(Nc4ccc(Cl)cc4)n3)cc2)CC1c1ccc(N(C)C)cc1 (stereo not given) | -9.66% (active) | 55% | 40.2% | 65.9% | 47.8% | 85.1% | 60.8% | 63.5% | 24.6% | 48.3% | 24.3% | 69.5% | 18.7% | 78.5% | 29.9% | 130% and 24.2% | 22% | 55.5% |
| Cc1nc2sc(C(=O)Nc3cccc4ccccc34)c(N)c2cc1C(=O)/C=C/c1ccccc1 | 13.2% | -27% (active) | -13.9% (active) | 13.6% | 34.6% | 27.1% | 4.15% (active) | -67.8% (active) | 16.1% | -11.3% (active) | 14.5% | -31.1% (active) | 1.56% (active) | -8.3% (active) | 4.27% (active) | -52.8% (active) | -85.4% (active) | -43.7% (active) |
| Cc1ccc(-c2nc(C#N)c(S(=O)(=O)N(C)C)o2)cc1 | -10.1% (active) | 84.3% | 80.3% | 97.7% | 108% | 102% | 80.5% | 77% | 105% | 105% | 75.3% | 77.4% | 97.7% | 81% | 46.1% | 63.2% | 93.1% | 95.4% |
| CCOc1ccccc1NC(=O)c1cc2ccccc2cc1O | 45.5% | 25.8% | 52% | 114% | 61% | 81.3% | 60.3% | 18.2% | 51.6% | 28.7% | 51.7% | 85% | 49.4% | 64.7% | 70.3% | 31.9% | 76.3% | 33.6% |
| O=C1/C(=C/c2cn(-c3ccccc3)nc2-c2ccccc2)SC(=S)N1c1ccc(Cl)cc1 | 39.5% | 78.8% | 64.5% | 93.4% | 80.3% | 104% | 69.1% | 83.4% | 83.7% | 85.7% | 82.1% | 78.2% | 74.1% | 84.4% | 82.2% | 64.1% | 76.3% | 60.5% |
| Clc1ccc(/C=N\N2CCCCCC2)cc1 | 93.8% and 79.5% | 107% | 116% and 98.7% | 87.8% and 95% | 91.9% | 110% and 109% | 103% | 101% and 116% | 109% and 139% | 104% | 108% and 97.4% | 105% and 90.4% | 86.8% and 96.3% | 101% and 110% | 98.8% and 96.2% | 103% and 104% | 97.4% | 107% |
| CCCO/N=C/c1ccccn1 | 93.4% | 101% | 103% and 107% | 106% and 100% | 97.4% | 101% and 89.7% | 107% and 101% | 105% and 113% | 102% and 104% | 101% and 99.5% | 107% and 93.9% | 90.8% | 107% and 105% | 102% and 110% | 89.2% and 92.4% | 102% | 110% and 105% | 101% and 103% |
| CCCCCCCC/C=C\CCCCCCCCOc1ccccc1CC(=O)NCC[N+]1(C)CCOCC1 | 30% | 77.7% | 78.1% | 42.7% | 102% | 75.3% | 25.2% | 101% | 92.9% | 97.9% | 84.4% | 82.3% | 95.8% | 81.7% | 82.2% | 71.8% | 45.4% | 47.3% |
